Results from PubChem BioAssay (NCI).
The panel holds about 79,000 compounds, 15% with a hit somewhere; the sample as a whole holds those more often. A number with no mark means an inactive call. Calls of active or inactive are those of the source. Rule as the data show it: active = growth inhibition above about 70%; inactive = the rest.

Experiments:
[1] = NCI Yeast Anticancer Drug Screen. Data for the mlh1 strain (AID 171);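 also: 0% = growth of vehicle-treated control cultures of the same strain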; conditions: S. cerevisiae mlh1 strain growth inhibition, hits give high values
How it was run: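 Steps: expose the defined-mutant yeast strain to compound; expose a parallel culture to vehicle; measure growth; express compound effect as inhibition relative to the vehicle culture.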

[2] = NCI Yeast Anticancer Drug Screen. Data for the sgs1 strain (AID 173);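 also: 0% = growth of vehicle-only control cultures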; conditions: S. cerevisiae sgs1 mutant, hits give high values
How it was run: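 Treat defined-mutant yeast with compound; measure growth; calculate inhibition relative to vehicle-treated cells.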

[3] = NCI Yeast Anticancer Drug Screen. Data for the mlh1 rad18 strain (AID 175); conditions: S. cerevisiae mlh1 rad18 strain growth inhibition, hits give high values
How it was run: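 Test agents were incubated with a yeast strain of defined genotype (DNA damage repair defect). Inhibition of growth was derived by comparison with vehicle-exposed cultures.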

[4] = NCI Yeast Anticancer Drug Screen. Data for the rad18 strain (AID 177); conditions: S. cerevisiae rad18 mutant growth inhibition, hits give high values
How it was run: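 A genetically defined yeast mutant impaired in DNA damage repair was treated with test compounds, then its growth was measured against cultures receiving vehicle alone.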

[5] = NCI Yeast Anticancer Drug Screen. Data for the rad52 strain (AID 147);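 also: 0% = growth of vehicle-treated control cultures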; conditions: S. cerevisiae rad52 mutant growth inhibition, hits give high values
How it was run: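 Screen used a yeast mutant impaired in DNA repair. After compound exposure, growth was measured. Values reflect inhibition compared with vehicle-treated cells.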

[6] = NCI Yeast Anticancer Drug Screen. Data for the wt1 strain (AID 149);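 also: 0% = growth of vehicle-treated wt1 cultures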; conditions: S. cerevisiae wt1 strain (SPY 50644) growth inhibition, hits give high values
How it was run: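 Readout: yeast growth inhibition, normalised to vehicle controls, in the wt1 strain exposed to test compounds.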

[7] = NCI Yeast Anticancer Drug Screen. Data for the rad50EPP+ strain (AID 151);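 also: 0% = growth of vehicle-treated control cultures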; conditions: S. cerevisiae rad50 mutant strain, hits give high values
How it was run: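 Exposing the rad50EPP+ strain to each compound, growth was compared with vehicle-only cultures to give inhibition.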

[8] = NCI Yeast Anticancer Drug Screen. Data for the rad50 strain (AID 155);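 also: 0% = growth of vehicle-only cultures of the same strain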; conditions: S. cerevisiae rad50 strain growth inhibition, hits give high values
How it was run: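 Compounds were tested on a yeast strain with an engineered DNA damage repair alteration; the reported value is growth inhibition normalised to vehicle treatment.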

[9] = NCI Yeast Anticancer Drug Screen. Data for the mec2-1 strain (AID 157); conditions: S. cerevisiae mec2-1 strain, hits give high values
How it was run: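 Readout is yeast growth inhibition, normalised to vehicle-treated controls, in the mec2-1 strain exposed to compound.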

[10] = NCI Yeast Anticancer Drug Screen. Data for the rad14 strain (AID 159);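 also: 0% = growth of vehicle-treated control cultures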; conditions: S. cerevisiae rad14 strain growth inhibition, hits give high values
How it was run: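 Compound-treated yeast with a defined DNA-repair lesion; growth inhibition normalised to vehicle-treated cultures.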

[11] = NCI Yeast Anticancer Drug Screen. Data for the sgs1 mgt1 strain (AID 161);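 also: 0% = growth of cultures given vehicle only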; conditions: S. cerevisiae sgs1 mgt1 strain, hits give high values
How it was run: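 This yeast growth screen uses a strain with defined DNA-repair lesions; compound-treated growth is compared with vehicle-treated growth.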

[12] = NCI Yeast Anticancer Drug Screen. Data for the CLN2oe strain (AID 163);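 also: 0% = growth of vehicle-only control cultures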; conditions: S. cerevisiae CLN2oe strain, hits give high values
How it was run: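 Values reflect how much compound exposure reduced yeast growth, referenced to vehicle-exposed cells. Assay organism is a strain with a defined genetic change affecting cell-cycle control.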

[13] = NCI Yeast Anticancer Drug Screen. Data for the cln2 rad14 strain (AID 165);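 also: 0% = growth equal to vehicle treated cultures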; conditions: S. cerevisiae cln2 rad14 strain, hits give high values
How it was run: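 Relative to vehicle controls, growth inhibition of compound-treated cln2 rad14 yeast was recorded.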

[14] = NCI Yeast Anticancer Drug Screen. Data for the bub3 strain (AID 167); conditions: S. cerevisiae bub3 mutant strain, hits give high values
How it was run: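 Growth of a checkpoint-deficient yeast mutant is measured after compound exposure. Values represent inhibition relative to vehicle.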

[15] = NCI Yeast Anticancer Drug Screen. Data for the wt2 strain (AID 169);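 also: 0% = growth of vehicle-treated yeast cultures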; conditions: S. cerevisiae wt2 strain growth inhibition, hits give high values
How it was run: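 Values express reduction in yeast growth under compound treatment, referenced to vehicle-treated cells.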

[16] = at 5.0 µM (retest, dose inferred, filed as 0.5)
[17] = at 50.0 µM (retest, dose inferred, filed as 5.0)

Question: For `O=C(Nc1ccc2c(c1)Cc1c-2ccc([N+](=O)[O-])c1F)C(F)(F)F`, which growth inhibition ([1]; at 1.2 µM) is on record?
Answer: 5%

Question: And the growth inhibition ([1]; at 3.7 µM)?
Answer: 3%

Question: What about the growth inhibition ([1]; at 11.0 µM) of the same compound?
Answer: 3%

Question: And the growth inhibition ([1]; at 33.0 µM)?
Answer: 2%

Question: What about the growth inhibition ([1]; at 100.0 µM) of the same compound?
Answer: 2%

Question: What about the growth inhibition ([2]; at 1.2 µM) of the same compound?
Answer: 1%

Question: What about the growth inhibition ([2]; at 3.7 µM) of the same compound?
Answer: 3%

Question: And the growth inhibition ([2]; at 11.0 µM)?
Answer: -1%

Question: And the growth inhibition ([2]; at 33.0 µM)?
Answer: 1%

Question: And the growth inhibition ([2]; at 100.0 µM)?
Answer: 3%

Question: What about the growth inhibition [3, 16] of the same compound?
Answer: 62%

Question: And the growth inhibition [3, 17]?
Answer: 79% (active)

Question: And the growth inhibition ([3]; at 50.0 µM)?
Answer: 18.4%

Question: What about the growth inhibition ([4]; at 1.2 µM) of the same compound?
Answer: 4%

Question: What about the growth inhibition ([4]; at 3.7 µM) of the same compound?
Answer: 0%

Question: What about the growth inhibition ([4]; at 11.0 µM) of the same compound?
Answer: -25%

Question: What about the growth inhibition ([4]; at 33.0 µM) of the same compound?
Answer: 5%

Question: What about the growth inhibition ([4]; at 100.0 µM) of the same compound?
Answer: 9%

Question: Which growth inhibition ([5]; at 1.2 µM) does the source give for `N#CC(=C1C=CC(=NO)C=C1)c1ccccc1` here?
Answer: 6%

Question: And the growth inhibition ([5]; at 3.7 µM)?
Answer: 24%

Question: And the growth inhibition ([5]; at 11.0 µM)?
Answer: 98% (active)

Question: What about the growth inhibition ([5]; at 33.0 µM) of the same compound?
Answer: 99% (active)

Question: And the growth inhibition ([5]; at 100.0 µM)?
Answer: 99% (active)

Question: And the growth inhibition ([6]; at 1.2 µM)?
Answer: 3%

Question: And the growth inhibition ([6]; at 3.7 µM)?
Answer: 13%

Question: And the growth inhibition ([6]; at 11.0 µM)?
Answer: 99% (active)

Question: And the growth inhibition ([6]; at 33.0 µM)?
Answer: 99% (active)

Question: What about the growth inhibition ([6]; at 100.0 µM) of the same compound?
Answer: 99% (active)

Question: And the growth inhibition ([7]; at 1.2 µM)?
Answer: 24%

Question: And the growth inhibition ([7]; at 3.7 µM)?
Answer: 64%

Question: What about the growth inhibition ([7]; at 11.0 µM) of the same compound?
Answer: 96% (active)

Question: And the growth inhibition ([7]; at 33.0 µM)?
Answer: 99% (active)

Question: And the growth inhibition ([7]; at 100.0 µM)?
Answer: 98% (active)

Question: What about the growth inhibition ([8]; at 1.2 µM) of the same compound?
Answer: 4%

Question: And the growth inhibition ([8]; at 3.7 µM)?
Answer: 26%

Question: And the growth inhibition [8, 16]?
Answer: 30%

Question: What about the growth inhibition ([8]; at 11.0 µM) of the same compound?
Answer: 98% (active)

Question: What about the growth inhibition ([8]; at 33.0 µM) of the same compound?
Answer: 99% (active)

Question: And the growth inhibition [8, 17]?
Answer: 99% (active)

Question: What about the growth inhibition ([8]; at 50.0 µM) of the same compound?
Answer: 99.3% (active)

Question: And the growth inhibition ([8]; at 100.0 µM)?
Answer: 99% (active)

Question: And the growth inhibition ([9]; at 1.2 µM)?
Answer: -3%

Question: And the growth inhibition ([9]; at 3.7 µM)?
Answer: 14%

Question: And the growth inhibition [9, 16]?
Answer: 19%

Question: And the growth inhibition ([9]; at 11.0 µM)?
Answer: 99% (active)

Question: What about the growth inhibition ([9]; at 33.0 µM) of the same compound?
Answer: 99% (active)

Question: And the growth inhibition [9, 17]?
Answer: 99% (active)

Question: What about the growth inhibition ([9]; at 50.0 µM) of the same compound?
Answer: 99.5% (active)

Question: And the growth inhibition ([9]; at 100.0 µM)?
Answer: 99% (active)

Question: And the growth inhibition ([10]; at 1.2 µM)?
Answer: 5%

Question: What about the growth inhibition ([10]; at 3.7 µM) of the same compound?
Answer: 24%

Question: And the growth inhibition ([10]; at 11.0 µM)?
Answer: 98% (active)

Question: And the growth inhibition ([10]; at 33.0 µM)?
Answer: 99% (active)

Question: And the growth inhibition ([10]; at 100.0 µM)?
Answer: 99% (active)

Question: What about the growth inhibition [11, 16] of the same compound?
Answer: 35%

Question: What about the growth inhibition [11, 17] of the same compound?
Answer: 99% (active)

Question: What about the growth inhibition ([11]; at 50.0 µM) of the same compound?
Answer: 99.4% (active)

Question: And the growth inhibition ([12]; at 1.2 µM)?
Answer: 2%

Question: What about the growth inhibition ([12]; at 3.7 µM) of the same compound?
Answer: 10%

Question: And the growth inhibition ([12]; at 11.0 µM)?
Answer: 97% (active)

Question: What about the growth inhibition ([12]; at 33.0 µM) of the same compound?
Answer: 99% (active)

Question: What about the growth inhibition ([12]; at 100.0 µM) of the same compound?
Answer: 99% (active)

Question: What about the growth inhibition [13, 16] of the same compound?
Answer: -1%

Question: What about the growth inhibition [13, 17] of the same compound?
Answer: 99% (active)

Question: What about the growth inhibition ([13]; at 50.0 µM) of the same compound?
Answer: 99.2% (active)

Question: What about the growth inhibition ([14]; at 1.2 µM) of the same compound?
Answer: -21%

Question: And the growth inhibition ([14]; at 3.7 µM)?
Answer: -19%

Question: What about the growth inhibition [14, 16] of the same compound?
Answer: 35%

Question: What about the growth inhibition ([14]; at 11.0 µM) of the same compound?
Answer: 94% (active)

Question: And the growth inhibition ([14]; at 33.0 µM)?
Answer: 97% (active)

Question: And the growth inhibition [14, 17]?
Answer: 99% (active)

Question: What about the growth inhibition ([14]; at 50.0 µM) of the same compound?
Answer: 99.3% (active)

Question: What about the growth inhibition ([14]; at 100.0 µM) of the same compound?
Answer: 99% (active)

Question: And the growth inhibition ([15]; at 1.2 µM)?
Answer: 4%

Question: And the growth inhibition ([15]; at 3.7 µM)?
Answer: 41%

Question: What about the growth inhibition ([15]; at 11.0 µM) of the same compound?
Answer: 99% (active)

Question: And the growth inhibition ([15]; at 33.0 µM)?
Answer: 99% (active)

Question: What about the growth inhibition ([15]; at 100.0 µM) of the same compound?
Answer: 99% (active)

Question: And the growth inhibition ([1]; at 1.2 µM)?
Answer: 3%

Question: And the growth inhibition ([1]; at 3.7 µM)?
Answer: 15%

Question: What about the growth inhibition ([1]; at 11.0 µM) of the same compound?
Answer: 99% (active)

Question: And the growth inhibition ([1]; at 33.0 µM)?
Answer: 99% (active)

Question: And the growth inhibition ([1]; at 100.0 µM)?
Answer: 99% (active)

Question: And the growth inhibition ([2]; at 1.2 µM)?
Answer: 9%

Question: What about the growth inhibition ([2]; at 3.7 µM) of the same compound?
Answer: 50%

Question: And the growth inhibition ([2]; at 11.0 µM)?
Answer: 99% (active)

Question: What about the growth inhibition ([2]; at 33.0 µM) of the same compound?
Answer: 99% (active)

Question: What about the growth inhibition ([2]; at 100.0 µM) of the same compound?
Answer: 99% (active)

Question: And the growth inhibition [3, 16]?
Answer: 64%

Question: What about the growth inhibition [3, 17] of the same compound?
Answer: 99% (active)

Question: And the growth inhibition ([3]; at 50.0 µM)?
Answer: 99.4% (active)

Question: And the growth inhibition ([4]; at 1.2 µM)?
Answer: 12%

Question: And the growth inhibition ([4]; at 3.7 µM)?
Answer: 43%

Question: And the growth inhibition ([4]; at 11.0 µM)?
Answer: 99% (active)

Question: And the growth inhibition ([4]; at 33.0 µM)?
Answer: 99% (active)

Question: What about the growth inhibition ([4]; at 100.0 µM) of the same compound?
Answer: 99% (active)
